# Results: PubChem BioAssay (NCATS)
# Results filed as inconclusive are left out. Where a call stands in place of a potency, no number is given. Activity calls are given as the source filed them. Unless noted, the call rests on the fitted dose curve; in most records, active means well fitted curve in the direction sought with a large enough effect; inconclusive means small, poorly fitted or top-dose-only effect, or another doubt; inactive means no such curve, though single readings can be large; an effect the other way counts as inactive or inconclusive.
# Key:
# [1] = qHTS profiling of the MIPE4 collection as inhibitors of Plasmodium falciparum (3D7) proliferation (AID 743344; call rule not given here); conditions: P. falciparum 3D7 in erythrocytes, SYBR Green DNA fluorescence, 72 h; at 28.5 µM
# Procedure, shortened: (§1)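 Erythrocytes infected with P. falciparum (0.3% parasitemia, 2.5% hematocrit) incubated with compounds 72 h at 37 C, 5% CO2. Lysis with saponin/Triton buffer containing SYBR Green I, overnight at room temperature in the dark; DNA fluorescence (485/535 nm) normalised to 0.29 uM artemisinin and DMSO.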
# [2] = qHTS profiling of the MIPE4 collection as inhibitors of Plasmodium falciparum (DD2) proliferation (AID 743345; call rule not given here); conditions: P. falciparum Dd2 in erythrocytes, SYBR Green DNA, 72 h; at 28.5 µM
# Procedure, shortened: as §1
# [3] = qHTS profiling of the MIPE4 collection as inhibitors of Plasmodium falciparum (DD2) proliferation (Rep 2) (AID 743346; call rule not given here); conditions: P. falciparum Dd2 in erythrocytes, SYBR Green DNA, 72 h; at 28.5 µM
# Procedure, shortened: as §1
# [4] = qHTS profiling of the MIPE4 collection as inhibitors of Plasmodium falciparum (HB3) proliferation (AID 743347; call rule not given here); conditions: P. falciparum HB3 in erythrocytes, SYBR Green DNA, 72 h; at 28.5 µM
# Procedure, shortened: as §1
# [5] = system: Zika virus NS2B-NS3 protease (unlinked complex); assay: Confirmatory screen GU AMC qHTS for Zika virus inhibitors (AID 1347153); further: nearly all actives have a fitted effect of over 70% in size;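 on potency: enzyme at 25 nM with substrate at 10 µM below its Km of 18.3 µM; potency means the concentration at half of the fitted maximal effect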
# Procedure, shortened: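 Unlinked NS2B-NS3 complex (25 nM) in 10 mM Tris-HCl pH 8.0, 0.01% Tween 20 preincubated 15 min with compound, then 10 microM Bz-Nle-KRR-AMC (Km 18.3 µM). Fluorescence change over 15 min, normalized, Hill-fitted.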
# [6] = Confirmatory screen NINDS Rhodamine qHTS for Zika virus inhibitors (AID 1347161); further: potency means the concentration at half of the fitted maximal effect; nearly all actives have a fitted effect of over 60% in size
# Procedure, shortened: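 Purified linked NS2B-NS3 protease (NS2B hydrophilic domain joined to NS3 protease by flexible linker), 25 nM in 10 mM Tris-HCl pH 8.0, 0.01% Tween 20. Compounds titrated, 15 min preincubation at room temperature; 1.5 microM Rhodamine110 substrate, FITC fluorescence change over 15 min.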
# [7] = system: Zika virus NS2B-NS3 protease (linked); assay: 384 well plate NINDS AMC confirmatory qHTS for Zika virus inhibitors (AID 1347163); further: nearly all actives have a fitted effect of over 50% in size; further: potency means the concentration at half of the fitted maximal effect;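 on activity change, negative = inhibition: linked protease at 5 30 or 60 nM final depending on run; fluorescence of AMC released from Ac-VKTGKR-AMC peptide cleaved by the protease; top concentration of the series differs between compounds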
# Procedure, shortened: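 Linked protease 5/30/60 nM final; cpds up to 1 mM final, ~15 min preinc. Substrate Ac-VKTGKR-AMC 30 microM final. RT, dark, 25 min; FI ex 355/em 460; normalized to no-enzyme/no-inhibitor ctrls.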
# [8] = system: Zika virus NS2B-NS3 protease (linked construct); assay: 384 well plate NINDS Rhodamine confirmatory qHTS for Zika virus inhibitors (AID 1347164);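 further: fluorescence from protease cleavage of Ac-LKRR-rhodamine 110 substrate; potency means the concentration at half of the fitted maximal effect; nearly all actives have a fitted effect of over 65% in size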
# Procedure, shortened: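 Linked protease at a final 5 nM, 30 nM or 60 nM was preincubated ~15 min with compounds, then given 10 microM Ac-LKRR-Rhodamine 110. Fluorescence (ex 485/em 538 nm) after 25 min in the dark at room temperature.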
# [9] = Vero cells viability qHTS for Zika virus inhibitors (AID 1347167)
# Procedure, shortened: (§2)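 Counter-screen for cytotoxicity of hits from NS2B-NS3 protease qHTS. Overnight-attached cells (2.5 x 10^5 cells/mL, DMEM/4% FBS) were dosed in titration, incubated 24 to 48 hours, then assayed by CellTiter Glo.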
# [10] = HepG2 cells viability qHTS for Zika virus inhibitors (AID 1347168)
# Procedure, shortened: as §2
# [11] = Tertiary RLuc qRT-PCR qHTS assay for Zika virus inhibitors (AID 1347169); further: nearly all actives have a fitted effect of over 55% in size; further: potency means the concentration at half of the fitted maximal effect; on activity change, negative = inhibition: top concentration of the series differs between compounds
# Procedure, shortened: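 Vero cells (1,000 per well) plated overnight at 37 degrees C, treated with compound in DMSO, then infected with recombinant ZIKV-RLuc (Cambodian) at MOI 1-2 for 48-72 hrs. Live-cell Renilla luciferase substrate added; luminescence read after 1-1.5 hrs.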
# [12] = system: Zika virus NS2B-NS3 protease (linked construct); assay: Confirmatory screen NINDS AMC qHTS for Zika virus inhibitors (AID 1347152);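 further: AMC fluorescence gain from cleaved Bz-Nle-KRR-AMC substrate over 15 min; top concentration of the series differs between compounds; nearly all actives have a fitted effect of over 70% in size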
# Procedure, shortened: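 Purified NS2B-NS3 protease with NS2B hydrophilic domain linked to NS3 protease domain by flexible linker, 1 nM final in 10 mM Tris-HCl pH 8.0, 0.01% Tween 20. Compounds preincubated 15 min, room temperature; Bz-Nle-KRR-AMC 10 microM (Km 18.3 µM); 15-min fluorescence change, 4-parameter Hill fit.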
# [13] = molecular target: Calcium and integrin-binding protein 1 (Homo sapiens) (UniProt Q99828); assay: Primary qHTS for Identification of Calcium Integrin Binding Protein 1 (CIB1) Competitor (AID 1508620);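 further: GST tagged CIB1 binding a fluorescein labelled alphaIIb integrin peptide tracer; top concentration of the series differs between compounds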
# Sequence of Calcium and integrin-binding protein 1 (Homo sapiens) (Q99828 whole entry, looked up): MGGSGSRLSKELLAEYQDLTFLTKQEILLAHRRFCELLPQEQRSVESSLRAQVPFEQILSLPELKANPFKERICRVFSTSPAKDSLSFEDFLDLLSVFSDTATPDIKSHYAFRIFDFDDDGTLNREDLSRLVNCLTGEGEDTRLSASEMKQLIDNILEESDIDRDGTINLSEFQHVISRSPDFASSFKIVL
# Procedure, shortened: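 Fluorescence polarization competition: CIB1-GST (1 uM final) preincubated with compound 15 min at room temperature, then FITC-labeled alphaIIb peptide (100 nM final) added for another 15 min. Polarization read at Ex 480/Em 540.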
# [14] = system: Zika virus NS2B-NS3 protease; assay: Primary screen GU AMC qHTS for Zika virus inhibitors (AID 1347154); further: nearly all actives have a fitted effect of over 70% in size
# Procedure, shortened: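 Unlinked Zika NS2B hydrophilic domain/NS3 protease domain noncovalent complex (25 nM final) in 10 mM Tris-HCl pH 8.0, 0.01% Tween 20, with AMC peptide substrate. Fluorescence (ex 340, em 450 nm) change over 15 min, room temperature; percent inhibition fitted to 4-parameter Hill equation.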
# [15] = molecular target: Cytochrome P450 3A4 (Homo sapiens) (UniProt P08684); assay: qHTS Assay for Inhibitors and Substrates of Cytochrome P450 3A4 (AID 884); further: nearly all actives have a fitted effect of over 50% in size
# Sequence of Cytochrome P450 3A4 (Homo sapiens) (P08684 whole entry, looked up): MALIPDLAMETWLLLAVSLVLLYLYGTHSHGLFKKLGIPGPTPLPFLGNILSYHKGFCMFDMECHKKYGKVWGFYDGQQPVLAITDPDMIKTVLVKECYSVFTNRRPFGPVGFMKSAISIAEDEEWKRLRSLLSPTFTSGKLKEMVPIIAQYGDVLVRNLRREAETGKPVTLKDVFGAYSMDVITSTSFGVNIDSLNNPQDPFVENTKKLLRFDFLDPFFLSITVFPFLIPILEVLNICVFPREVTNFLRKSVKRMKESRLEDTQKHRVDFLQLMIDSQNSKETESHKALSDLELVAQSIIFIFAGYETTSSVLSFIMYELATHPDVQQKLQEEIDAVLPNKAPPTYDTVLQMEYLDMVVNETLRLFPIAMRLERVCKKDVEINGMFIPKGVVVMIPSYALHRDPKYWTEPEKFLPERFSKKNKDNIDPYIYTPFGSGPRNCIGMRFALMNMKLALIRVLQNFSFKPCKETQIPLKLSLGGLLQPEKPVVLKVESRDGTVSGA
# Procedure, shortened: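 20 nM human CYP3A4 with 25 uM Luciferin-PPXE (at KM) in 200 mM KPO4, preincubated 10 min with compound; NADPH regeneration started a 60 min RT reaction. Luciferin detected by luminescence, normalized to 57 uM ketoconazole as full inhibition.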
# [16] = ZIKV-mCherry secondary qHTS for Zika virus inhibitors (AID 1347158); further: potency means the concentration at half of the fitted maximal effect
# Procedure, shortened: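 Vero cells, 5,000/well, plated overnight at 37 °C, then compound added and infected with recombinant ZIKV-mCherry at MOI 1 for 48-72 h. PFA-fixed, Hoechst nuclear stain, high-content imaging; cells with mCherry intensity above 450 RFU scored infected, reported as percent infection.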
# [17] = Confirmation and Secondary Assay for Modulators of Hemoglobin Beta Chain Splicing at IVS2 654 locus (AID 910);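 further: per-well total GFP intensity by laser scanning cytometry after 2-day treatment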
# Procedure, shortened: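 HeLa cells stably carrying EGFP interrupted by mutant beta-globin IVS2-654 intron (CMV-driven) were treated with compound for 2 days at 37C; corrected splicing was scored as total peak GFP intensity per well (488 nm excitation, 500-520 nm emission).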
# [18] = Confirmation and Secondary Assay for Modulators of Hemoglobin Beta Chain Splicing at IVS2 705 locus (AID 930);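 further: HeLa cells stably expressing the EGFP-705 splicing reporter; GFP fluorescence per well restored by corrected splicing of the IVS2-705 intron in EGFP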
# Procedure, shortened: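 Stable HeLa line with EGFP disrupted by mutant beta-globin intron 2 (705). Overnight attachment, then 2 days of compound at 37C, 5% CO2. Signal: peak GFP intensity summed over objects 5-250 µm.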
# [19] = qHTS Assay for Lipid Storage Modulators (AID 1519; calls by dose curve); conditions: Drosophila S3 cells, BODIPY lipid droplet/cell ratio, laser cytometry, cells loaded with oleic acid
# Procedure, shortened: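 Cells seeded at 5,000 per well were treated with compounds over a concentration series and loaded with oleic acid (400 uM, as added). Lipid droplet fluorescence (488 nm excitation, 500-530 nm channel) was read by laser-scanning cytometry and normalized to 20 uM Triacsin C.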
# [20] = molecular target: Ubiquitin carboxyl-terminal hydrolase 1 (Homo sapiens) (UniProt O94782); assay: Inhibitors of USP1/UAF1: Pilot qHTS (AID 504865); further: potency means the concentration at half of the fitted maximal effect; nearly all actives have a fitted effect of over 35% in size
# Sequence of Ubiquitin carboxyl-terminal hydrolase 1 (Homo sapiens) (O94782 whole entry, looked up): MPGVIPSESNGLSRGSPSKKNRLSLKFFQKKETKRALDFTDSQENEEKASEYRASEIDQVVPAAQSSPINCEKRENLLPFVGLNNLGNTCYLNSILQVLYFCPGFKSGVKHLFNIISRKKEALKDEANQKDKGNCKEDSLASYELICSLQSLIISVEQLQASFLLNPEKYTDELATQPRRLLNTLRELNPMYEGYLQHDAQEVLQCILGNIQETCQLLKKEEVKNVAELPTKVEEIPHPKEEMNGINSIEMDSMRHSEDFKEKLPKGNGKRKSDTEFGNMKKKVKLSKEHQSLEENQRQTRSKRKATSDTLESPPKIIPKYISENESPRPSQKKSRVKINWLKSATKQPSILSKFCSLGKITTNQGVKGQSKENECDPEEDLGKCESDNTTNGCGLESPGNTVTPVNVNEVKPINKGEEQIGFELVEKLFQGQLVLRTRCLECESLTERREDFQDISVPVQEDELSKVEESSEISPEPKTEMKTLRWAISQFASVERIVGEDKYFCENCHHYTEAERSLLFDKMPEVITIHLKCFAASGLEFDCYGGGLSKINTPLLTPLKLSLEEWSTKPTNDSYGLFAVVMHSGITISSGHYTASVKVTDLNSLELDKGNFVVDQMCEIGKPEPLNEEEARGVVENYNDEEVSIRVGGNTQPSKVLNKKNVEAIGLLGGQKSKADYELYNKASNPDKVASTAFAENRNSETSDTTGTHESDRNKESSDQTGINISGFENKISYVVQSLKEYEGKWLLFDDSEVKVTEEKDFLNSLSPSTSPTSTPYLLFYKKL
# Procedure, shortened: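 USP1/UAF1 complex (1nM) preincubated with compound 15 min at room temperature, then Ub-Rho substrate (150nM final) added. Fluorescence read kinetically at 480/540 nm, 6 reads every 60 seconds. Buffer: 50mM HEPES pH 7.8, 0.5mM EDTA, 0.1 mg/ml BSA, 1mM TCEP, 0.01% Tween-20.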
# [21] = Primary qHTS for small molecule stabilizers of the endoplasmic reticulum resident proteome: Secreted ER Calcium Modulated Protein (SERCaMP) assay (AID 1508630)
# Procedure, shortened: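 GLuc-SERCaMP-expressing SH-SY5Y cells, pretreated 16 h with compound, are challenged with thapsigargin to empty ER calcium stores; after 4 h, coelenterazine is added directly to the medium and luminescence is imaged.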
# [22] = molecular target: Rap guanine nucleotide exchange factor 3 (Homo sapiens) (UniProt O95398); assay: Confirmatory qHTS for antagonist of cAMP-regulated guanine nucleotide exchange factor 3 (EPAC1) (AID 1645880); further: potency means the concentration at half of the fitted maximal effect; nearly all actives have a fitted effect of over 55% in size
# Sequence of Rap guanine nucleotide exchange factor 3 (Homo sapiens) (O95398 whole entry, looked up): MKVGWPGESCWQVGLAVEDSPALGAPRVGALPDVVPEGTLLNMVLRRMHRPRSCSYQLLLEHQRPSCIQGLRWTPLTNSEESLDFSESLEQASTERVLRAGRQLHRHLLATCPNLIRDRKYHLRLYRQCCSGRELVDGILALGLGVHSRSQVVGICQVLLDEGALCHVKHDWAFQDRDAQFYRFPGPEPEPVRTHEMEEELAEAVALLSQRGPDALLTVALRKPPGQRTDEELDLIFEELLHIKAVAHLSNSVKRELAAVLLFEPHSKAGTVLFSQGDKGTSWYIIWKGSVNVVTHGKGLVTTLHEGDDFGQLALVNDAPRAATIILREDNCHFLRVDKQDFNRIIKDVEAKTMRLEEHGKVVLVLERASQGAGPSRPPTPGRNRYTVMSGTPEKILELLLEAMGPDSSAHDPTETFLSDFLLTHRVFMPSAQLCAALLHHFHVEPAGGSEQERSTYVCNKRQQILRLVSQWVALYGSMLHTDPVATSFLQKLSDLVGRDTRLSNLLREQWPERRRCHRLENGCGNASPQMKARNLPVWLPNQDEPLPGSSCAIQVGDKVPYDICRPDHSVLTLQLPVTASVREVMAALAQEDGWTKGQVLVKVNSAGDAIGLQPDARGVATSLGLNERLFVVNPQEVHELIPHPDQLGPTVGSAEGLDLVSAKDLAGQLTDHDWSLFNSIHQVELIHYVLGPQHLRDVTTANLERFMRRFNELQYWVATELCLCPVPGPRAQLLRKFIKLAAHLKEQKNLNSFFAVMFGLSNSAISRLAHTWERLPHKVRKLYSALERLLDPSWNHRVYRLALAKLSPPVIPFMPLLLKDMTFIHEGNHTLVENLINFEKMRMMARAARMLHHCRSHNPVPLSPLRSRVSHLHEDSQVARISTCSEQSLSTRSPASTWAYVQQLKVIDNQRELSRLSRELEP
# Procedure, shortened: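 Nucleotide exchange uses 100 nM EPAC1, 250 nM RAP1B-BODIPY-GDP and 50 uM GDP, with compounds in a concentration-titration series. After 5 min at room temperature, fluorescence (480 nm ex/540 nm em) is read every 5 min for 30 min. Data are normalized to control ATA and DMSO.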
# [23] = molecular target: Rap guanine nucleotide exchange factor 3 (Homo sapiens) (UniProt O95398); assay: Confirmatory qHTS for agonist of cAMP-regulated guanine nucleotide exchange factor 3 (EPAC1) (AID 1645881);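 further: EPAC1 catalysed release of BODIPY-GDP from Rap1B seen as fluorescence loss; nearly all actives have a fitted effect of over 75% in size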
# [24] = molecular target: Rap guanine nucleotide exchange factor 4 (Homo sapiens) (UniProt Q8WZA2); assay: Confirmatory qHTS for agonist of cAMP-regulated guanine nucleotide exchange factor 4 (EPAC2) (AID 1645884);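 further: nucleotide exchange releases bodipy-GDP from Rap1 and this lowers its fluorescence; nearly all actives have a fitted effect of over 65% in size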
# Sequence of Rap guanine nucleotide exchange factor 4 (Homo sapiens) (Q8WZA2 whole entry, looked up): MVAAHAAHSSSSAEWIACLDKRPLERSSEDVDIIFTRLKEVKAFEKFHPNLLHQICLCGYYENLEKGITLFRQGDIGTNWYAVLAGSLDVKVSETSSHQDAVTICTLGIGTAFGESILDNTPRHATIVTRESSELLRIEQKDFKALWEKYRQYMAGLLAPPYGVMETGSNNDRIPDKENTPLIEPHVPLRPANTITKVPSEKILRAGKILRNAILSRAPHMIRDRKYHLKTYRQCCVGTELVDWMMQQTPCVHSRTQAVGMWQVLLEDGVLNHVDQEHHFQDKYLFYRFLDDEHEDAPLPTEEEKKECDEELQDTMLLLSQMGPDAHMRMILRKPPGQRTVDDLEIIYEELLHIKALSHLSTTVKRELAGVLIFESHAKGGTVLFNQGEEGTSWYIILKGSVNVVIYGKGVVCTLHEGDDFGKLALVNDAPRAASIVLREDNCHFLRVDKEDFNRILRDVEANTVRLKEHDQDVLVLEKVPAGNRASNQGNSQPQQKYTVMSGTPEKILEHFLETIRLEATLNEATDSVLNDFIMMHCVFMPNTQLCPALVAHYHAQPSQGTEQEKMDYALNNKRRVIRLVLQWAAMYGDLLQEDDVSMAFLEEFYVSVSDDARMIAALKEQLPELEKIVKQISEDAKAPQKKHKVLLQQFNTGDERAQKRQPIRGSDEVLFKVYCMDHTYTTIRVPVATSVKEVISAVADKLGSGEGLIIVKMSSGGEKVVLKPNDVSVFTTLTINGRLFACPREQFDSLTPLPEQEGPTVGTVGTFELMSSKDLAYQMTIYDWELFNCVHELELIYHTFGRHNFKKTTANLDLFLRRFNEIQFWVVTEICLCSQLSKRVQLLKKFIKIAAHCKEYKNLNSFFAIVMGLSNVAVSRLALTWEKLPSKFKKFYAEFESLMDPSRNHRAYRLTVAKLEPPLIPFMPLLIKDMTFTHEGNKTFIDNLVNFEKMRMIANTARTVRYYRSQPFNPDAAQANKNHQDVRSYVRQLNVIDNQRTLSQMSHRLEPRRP
# [25] = molecular target: Rap guanine nucleotide exchange factor 4 (Homo sapiens) (UniProt Q8WZA2); assay: Confirmatory qHTS for antagonist of cAMP-regulated guanine nucleotide exchange factor 4 (EPAC2) (AID 1645885); further: nearly all actives have a fitted effect of over 25% in size
# [26] = molecular target: Glutathione peroxidase 1 (Homo sapiens) (UniProt P07203); assay: Primary qHTS Assay for Inhibitors of Recombinant Selenoprotein Glutathione Peroxidase 1 (GPX1) (AID 1845191); further: nearly all actives have a fitted effect of over 65% in size
# Sequence of Glutathione peroxidase 1 (Homo sapiens) (P07203 whole entry, looked up): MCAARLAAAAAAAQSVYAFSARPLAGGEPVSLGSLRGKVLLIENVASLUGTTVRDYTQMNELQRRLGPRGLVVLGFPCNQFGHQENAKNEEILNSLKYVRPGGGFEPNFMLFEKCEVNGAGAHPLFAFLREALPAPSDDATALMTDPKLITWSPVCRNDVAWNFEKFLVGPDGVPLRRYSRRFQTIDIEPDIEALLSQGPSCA
# Procedure, shortened: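 Recombinant GPX1 (10 nM final) was preincubated with compound for 30 min at room temperature, then reacted with 1 mM GSH, 0.5 mM CHP, 0.5 mM NADPH and 100 nM glutathione reductase; NADPH fluorescence (340/450 nm) was read at 0 and 15 min.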
structure (smiles),measurement,setting,value
O=C(O)c1cc(NCc2cc(O)ccc2O)ccc1O,"parasite growth, % of DMSO control",[1],85.7%
same,"parasite growth remaining, % of DMSO control (lower = more inhibition)",[2],96.7%
same,"parasite growth, % of control (lower = inhibition)",[3],67.1%
same,"growth, % of control",[4],68.7%
same,Potency,[5],inactive
same,Potency,[6],12.4 µM (active)
same,Potency,[7],inactive
same,Potency,[8],22.4 µM (active)
same,Potency,[9],inactive
same,Potency,[10],inactive
same,Potency,[11],inactive
O=C(OCC#CCSc1nnc(-c2ccc(Cl)cc2)o1)c1ccc(F)cc1,Potency,[12],inactive
same,Potency,[5],inactive
same,Potency,[11],inactive
same,outcome,[13],inactive
CC(C)=CCC/C(C)=C/CC/C(C)=C/CC[C@]1(C)CCc2c(C)c(O)c(C)c(C)c2O1,"activity change, negative = inhibition",[14],0.636% [at 6.83 µM] (inactive)
COc1cccc2c1C(=O)c1c(O)c3c(c(O)c1C2=O)C[C@@](O)(C(=O)CO)C[C@@H]3O[C@@H]1C[C@H](N)[C@H](O)[C@H](C)O1,Potency,[14],inactive
CCOC(=O)C1OC1C(=O)NC(CC(C)C)C(=O)NCCC(C)C (centres undefined),Potency,[14],inactive
NC(C(=O)O)[C@H](O)C(=O)O (some centres undefined),Potency,[14],inactive
COc1cc(O)c2c(=O)cc(-c3ccc(OC)c(-c4c(O)cc(O)c5c(=O)cc(-c6ccc(O)cc6)oc45)c3)oc2c1,Potency,[15],inactive
same,Potency,[5],44.1 µM (active)
same,Potency,[16],11.2 µM (active)
same,Potency,[7],35.5 µM (active)
same,Potency,[8],112 µM (active)
same,Potency,[11],16.5 µM (active)
CC(C)=CCCC1(C)C=Cc2c(O)c3c(c(CC=C(C)C)c2O1)OC12C(=CCCC1C(C)(C)O[C@@]2(C/C=C(\C)C(=O)O)C(=O)O)C3=O (some centres undefined),Potency,[15],inactive
same,outcome,[17],inactive
same,outcome,[18],inactive
same,"activity change, negative = inhibition",[19]; at 57.5 µM (top of the series),7.82% (inactive)
same,max response,[19]; measured here: cell count channel max response,0.914%
same,max response,[19]; measured here: lipid channel max response,7.86%
same,Potency,[20],79.4 µM (active)
same,Potency,[5],19.2 µM (active)
same,Potency,[6],1.39 µM (active)
same,Potency,[7],158 µM (active)
same,Potency,[8],22.4 µM (active)
same,Potency,[9],inactive
same,Potency,[10],inactive
same,Potency,[21],inactive
same,Potency,[22],55.9 µM (active)
same,outcome,[23],inactive
same,outcome,[24],inactive
same,Potency,[25],inactive
Cc1nn(C)c2nc(NNC(=O)Nc3cc(Cl)nc(Cl)c3)cc(C(C)C)c12,Potency,[14],inactive
CC(C)CC(NC(=O)NC(CCC(=O)O)C(=O)O)C(=O)O (centres undefined),Potency,[14],inactive
c1ccc(-c2n[nH]c3c2oc2ccccc23)cc1,Potency,[14],inactive
C[C@H](CCC(=O)NCC(=O)O)C1CC[C@H]2[C@H]3C(C[C@H](O)[C@]12C)[C@@]1(C)CC[C@@H](O)C[C@H]1C[C@H]3O (some centres undefined),Potency,[14],inactive
C=CC1CN2CCC1C[C@H]2C(O)c1ccnc2ccc(OC)cc12 (some centres undefined),Potency,[14],inactive
CCCCCCCCCCCCCC(=O)N[C@@H](C)[C@H](O)c1ccccc1,"activity change, negative = inhibition",[14],10.8% [at 6.83 µM] (inactive)
Nc1nc2c([nH]c(=O)n2[C@@H]2O[C@H](CO)[C@@H](O)[C@H]2O)c(=O)[nH]1,"activity change, negative = inhibition",[14],7.35% [at 6.83 µM] (inactive)
CO[C@H]1C[C@@H](O[C@@H]2/C(C)=C/C[C@@H]3C[C@@H](C[C@]4(CC[C@H](C)[C@@H](C5CCCCC5)O4)O3)OC(=O)[C@@H]3C=C(C)/C(=N/O)[C@H]4OC/C(=C\C=C\[C@@H]2C)[C@]43O)O[C@@H](C)[C@H]1O,Potency,[5],inactive
same,Potency,[6],22 µM (active)
same,Potency,[21],inactive
same,Potency,[26],inactive
C[S+](=O)([O-])c1ccc(OCC2CN(Cc3ccccc3)C(=O)c3c(ccnc3-c3ccc(OCC(=O)O)cc3)O2)cc1 (centres undefined),Potency,[12],inactive
same,Potency,[5],inactive
same,Potency,[11],inactive
CC[C@@H](C)[C@H](NS(=O)(=O)c1cccc2ccccc12)C(=O)N[C@H](C=O)Cc1c[nH]c2ccccc12,Potency,[14],inactive
CC(C)c1cc(/C=C(\C#N)C(=O)NCCCc2ccccc2)cc(C(C)C)c1O,Potency,[14],inactive
